From PubChem BioAssay come the findings set out here.

Molecules are shown by their SMILES. Activity calls are given as the source filed them. Unless noted, no rule for the calls is given here.

Experiment [1] deals with Wnt5a (protein binding on small-molecule microarray). In words: Wnt5a binders on small-molecule microarray, primary screen, biophysical, 635/667 nm fluorescence (AID 1142).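 Also: fluorescence read at 667 nm with signal to noise per printed feature.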 Particulars: 635 nm fluorescence, higher = more signal.
The nature of experiment [2]: cell viability in Huh7 cells, primary screen, cytotoxicity control for HCV replication inhibitor project, CellTiter-Glo luminescence, basal, 48 h (AID 1143).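 Also: Huh7 hepatoma cells carrying a hepatitis C replication reporter with no stimulus; test concentration not given here.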 Conditions: Huh7 HCV replicon, higher = more signal, called active from +8 up or from −8 down. A general note: Cellular ATP, detected with luciferase, serves as a proxy for viable cell number.
A short description of experiment [3]: P. aeruginosa biofilm formation inhibitors, primary screen, PAO1 strain, BacTiter-Glo luminescence, LB-PBS (AID 1144). Conditions: 12 h, higher = more signal.
Experiment [4] is described as follows: CREB reporter modulators without forskolin, primary screen, cell-based, PC12, CRE-LacZ reporter, unstimulated (AID 1145). Conditions: no forskolin, luminescence, 4.5 h, higher = more signal, called active from +8 up or from −8 down.
A short description of experiment [5]: CREB reporter modulators under forskolin, primary screen, cell-based, PC12, CRE-LacZ reporter, forskolin-stimulated (AID 1146).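 Also: PC12 cells with 6xCRE LacZ reporter stimulated by forskolin 10 µM; beta-galactosidase reporter signal reflecting CREB driven transcription.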 Particulars: luminescence, 4.5 h, higher = more signal, called active from +8 up or from −8 down.
The target in experiment [6] is Streptavidin (Streptomyces avidinii) (UniProt P22629). Nature of the experiment: streptavidin binders on small-molecule microarray, primary screen, artefact control for SMM compound annotation, biophysical, 635/667 nm fluorescence (AID 1147).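 Also: signal reflects streptavidin binding to arrayed compounds as a control protein.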 Conditions: streptavidin binding, higher = more signal.
The nature of experiment [7]: small-molecule binders of probe aInhba, primary screen, biochemical, small-molecule microarray, 635/667 nm fluorescence (AID 1148).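 Also: score merges 667nm spot fluorescence with signal-to-noise for antibody binding to printed compounds.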 Conditions: higher = more signal.
For experiment [8], the target named is Torsin-1A (Homo sapiens) (UniProt O14656). Nature of the experiment: torsin A binders from cell lysate, primary screen, small-molecule microarray, wild-type, 635/667 nm (AID 1149). Particulars: COS7 hTOR1A-WT lysate, 635 nm fluorescence, higher = more signal.
The target is the same in experiment [9]. In words: small-molecule binders of mutant TOR1A in lysate, primary screen, cell lysate, small-molecule microarray, COS7 lysate, 635/667 nm fluorescence (AID 1150).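 Also: score pools 667 nm emission and signal to noise measuring lysate protein binding.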 Conditions: COS7 hTOR1A mutant lysate, 635 nm fluorescence, higher = more signal.
For experiment [10], the system named is Sonic hedgehog protein (Shh). Nature of the experiment: small-molecule binders of Shh protein, primary screen, biochemical, small-molecule microarray, 635/667 nm fluorescence (AID 1151).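 Also: Shh protein binding to compounds spotted on small-molecule microarray slides; score combines spot fluorescence intensity with signal-to-noise across triplicate slides.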 Conditions: small-molecule microarray binding, 635 nm fluorescence; higher = more signal.
Experiment [11] is described as follows: E. coli DRC41 culture turbidity changes, primary screen, E. coli filamentation inducer project, strain DRC41, OD650, 48 h (AID 1152).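 Also: E. coli MC1000 strain DRC41 lacking acrAB efflux pump and sulA.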 Conditions: E. coli DRC41 (acrAB sulA), higher = more signal, called active from +8 up or from −8 down.
Experiment [12] is described as follows: small-molecule binders of probe aLefty1, primary screen, biochemical, small-molecule microarray, 635/667 nm fluorescence (AID 1153).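 Also: score merges spot fluorescence with signal-to-noise ratio from the scanned slide images.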 Particulars: higher = more signal.
Experiment [13] in a line: PSAC antagonists in infected red cells, primary screen, cell-based, P. falciparum Indochina, OD700, 1 h (AID 1154). Conditions: P. falciparum Indochina infected RBC osmotic lysis, higher = more signal, called active from +8 up or from −8 down.
Experiment [14] in a line: PSAC antagonists in infected red cells, primary screen, cell-based, P. falciparum Indochina, OD700, 2 h (AID 1155).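 Also: lysis reports solute entry through the parasite surface anion channel PSAC; channel blockers reduce lysis of infected cells.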 Conditions: P. falciparum Indochina infected erythrocytes, osmotic lysis OD700; higher = more signal, called active from +8 up or from −8 down.
Experiment [15] is described as follows: osmotic lysis modulators in infected erythrocytes, primary screen, PSAC antagonist project, cell-based, P. falciparum Indochina, OD700, 3 h (AID 1156). Particulars: higher = more signal, called active from +8 up or from −8 down.
The nature of experiment [16]: PSAC antagonists in infected red cells, primary screen, cell-based, P. falciparum Indochina, OD700, 18 h (AID 1157). Conditions: P. falciparum Indochina infected erythrocytes, osmotic lysis OD700, 18 h; higher = more signal, called active from +8 up or from −8 down.
A short description of experiment [17]: modulators of S6 phosphorylation in cells, primary screen, cell-based, A549, cytoblot, luminescence, serum-stimulated (AID 1158).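 Also: serum-stimulated A549 lung adenocarcinoma cells; signal is phosphorylated S6 detected by cytoblot immunostaining with HRP secondary.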 Particulars: A549 phospho-S6 cytoblot, 5 h, higher = more signal.
Experiment [18] addresses NADPH oxidase 2 (Homo sapiens) (UniProt P04839). Nature of the experiment: NOX2-dependent H2O2 signal modulators, primary screen, NOX inhibitor project, cell-based, HEK293-NOX2, PMA-stimulated, Amplex Red fluorescence (AID 1159). Also: test concentration not given here. Conditions: 45 min, higher = more signal, called active from +8 up or from −8 down.
Experiment [19] addresses NADPH oxidase 4 (Homo sapiens) (UniProt Q9NPH5). Nature of the experiment: NOX4-dependent H2O2 signal modulators, primary screen, NOX inhibitor project, cell-based, HEK293-NOX4, tetracycline-induced, Amplex Red fluorescence (AID 1160). Particulars: 45 min, higher = more signal, called active from +8 up or from −8 down.
Experiment [20] concerns the target NADPH oxidase 5 (Homo sapiens) (UniProt Q96PH1). Nature of the experiment: NOX5-dependent H2O2 signal modulators, primary screen, NOX inhibitor project, cell-based, HEK293-NOX5, Amplex Red fluorescence (AID 1161). Particulars: HEK293-NOX5, ionomycin, 45 min, higher = more signal.

Chain of Streptavidin (Streptomyces avidinii) (P22629 whole entry, looked up): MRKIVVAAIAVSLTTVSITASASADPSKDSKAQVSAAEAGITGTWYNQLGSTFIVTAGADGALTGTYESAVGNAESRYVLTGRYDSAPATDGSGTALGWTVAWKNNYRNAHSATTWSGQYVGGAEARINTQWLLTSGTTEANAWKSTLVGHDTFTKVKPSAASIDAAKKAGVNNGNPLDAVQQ
Chain of NADPH oxidase 4 (Homo sapiens) (Q9NPH5 whole entry, looked up): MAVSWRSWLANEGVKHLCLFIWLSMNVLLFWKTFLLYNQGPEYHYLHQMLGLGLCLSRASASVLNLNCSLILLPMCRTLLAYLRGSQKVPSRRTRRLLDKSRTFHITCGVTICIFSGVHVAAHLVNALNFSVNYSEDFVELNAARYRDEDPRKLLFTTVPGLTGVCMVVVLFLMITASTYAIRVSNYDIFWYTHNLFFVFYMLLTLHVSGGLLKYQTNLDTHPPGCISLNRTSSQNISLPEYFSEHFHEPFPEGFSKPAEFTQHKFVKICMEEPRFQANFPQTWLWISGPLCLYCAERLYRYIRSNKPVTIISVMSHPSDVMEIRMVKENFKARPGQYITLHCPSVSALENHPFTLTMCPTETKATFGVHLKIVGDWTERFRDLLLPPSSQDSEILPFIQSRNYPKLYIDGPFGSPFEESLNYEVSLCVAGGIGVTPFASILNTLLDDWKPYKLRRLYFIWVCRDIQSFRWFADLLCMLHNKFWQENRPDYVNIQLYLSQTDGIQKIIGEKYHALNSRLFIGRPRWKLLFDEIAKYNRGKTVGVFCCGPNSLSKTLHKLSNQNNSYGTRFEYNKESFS
Chain of Torsin-1A (Homo sapiens) (O14656 whole entry, looked up): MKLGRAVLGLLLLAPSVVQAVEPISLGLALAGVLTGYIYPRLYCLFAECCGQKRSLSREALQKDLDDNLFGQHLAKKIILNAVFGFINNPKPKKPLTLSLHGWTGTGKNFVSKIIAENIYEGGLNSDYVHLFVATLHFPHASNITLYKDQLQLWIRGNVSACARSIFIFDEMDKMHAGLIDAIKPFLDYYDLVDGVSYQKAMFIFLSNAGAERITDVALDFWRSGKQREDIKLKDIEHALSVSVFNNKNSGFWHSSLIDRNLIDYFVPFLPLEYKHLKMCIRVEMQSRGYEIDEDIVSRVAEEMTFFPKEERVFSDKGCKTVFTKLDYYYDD
Chain of NADPH oxidase 5 (Homo sapiens) (Q96PH1 whole entry, looked up): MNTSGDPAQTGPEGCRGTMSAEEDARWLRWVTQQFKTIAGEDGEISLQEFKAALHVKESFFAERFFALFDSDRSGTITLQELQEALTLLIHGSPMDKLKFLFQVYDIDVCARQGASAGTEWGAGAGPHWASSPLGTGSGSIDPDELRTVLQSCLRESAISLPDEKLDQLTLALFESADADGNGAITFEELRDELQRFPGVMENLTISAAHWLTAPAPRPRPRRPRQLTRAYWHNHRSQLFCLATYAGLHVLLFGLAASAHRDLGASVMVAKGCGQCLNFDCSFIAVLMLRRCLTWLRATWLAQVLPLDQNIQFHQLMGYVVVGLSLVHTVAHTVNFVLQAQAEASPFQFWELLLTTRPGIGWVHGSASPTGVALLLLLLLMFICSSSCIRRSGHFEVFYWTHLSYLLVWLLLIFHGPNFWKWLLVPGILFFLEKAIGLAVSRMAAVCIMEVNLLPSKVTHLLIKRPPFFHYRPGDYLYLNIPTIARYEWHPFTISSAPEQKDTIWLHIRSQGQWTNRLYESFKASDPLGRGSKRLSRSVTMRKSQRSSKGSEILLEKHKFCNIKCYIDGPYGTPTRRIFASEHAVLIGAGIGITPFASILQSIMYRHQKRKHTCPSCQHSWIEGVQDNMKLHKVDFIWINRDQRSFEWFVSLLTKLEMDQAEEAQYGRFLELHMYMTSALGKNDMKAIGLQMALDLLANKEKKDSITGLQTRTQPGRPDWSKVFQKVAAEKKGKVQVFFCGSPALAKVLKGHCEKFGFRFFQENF
Chain of NADPH oxidase 2 (Homo sapiens) (P04839 whole entry, looked up): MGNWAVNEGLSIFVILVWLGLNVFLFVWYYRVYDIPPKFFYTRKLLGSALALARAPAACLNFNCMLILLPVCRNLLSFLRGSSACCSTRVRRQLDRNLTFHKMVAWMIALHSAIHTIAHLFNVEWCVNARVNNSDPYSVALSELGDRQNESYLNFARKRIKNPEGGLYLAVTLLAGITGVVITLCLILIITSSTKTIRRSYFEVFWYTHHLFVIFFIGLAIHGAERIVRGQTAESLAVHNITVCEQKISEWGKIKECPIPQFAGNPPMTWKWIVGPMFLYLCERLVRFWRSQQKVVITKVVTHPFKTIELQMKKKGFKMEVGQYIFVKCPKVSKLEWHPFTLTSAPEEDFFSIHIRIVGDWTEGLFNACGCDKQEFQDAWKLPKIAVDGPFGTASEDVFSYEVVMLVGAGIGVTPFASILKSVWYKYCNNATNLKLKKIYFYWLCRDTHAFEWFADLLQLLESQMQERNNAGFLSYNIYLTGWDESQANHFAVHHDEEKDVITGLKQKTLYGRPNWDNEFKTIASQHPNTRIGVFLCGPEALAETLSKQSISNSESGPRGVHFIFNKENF

In the case of `CC(=O)NCCCC[C@@H]1NC(=O)[C@@H]2C[C@H](C(=O)NCCCCCCN)[C@H](c3cccc(OCCO)c3)N2C1=O`, the composite z-score in experiment [1] was -0.147; in [6], 0.932; in experiment [7], -0.128; with Torsin-1A (Homo sapiens) [8], 0.475; with Torsin-1A (Homo sapiens) [9], 0.464; in [10], -0.601. In addition, the composite z-score in experiment [12] was 0.0455. In addition, the z-score is -0.0107 (inactive) in experiment [2]; 0.615 (inactive) in [3]; -0.13 (inactive) in experiment [4]; -0.556 (inactive) in experiment [5]; -0.813 (inactive) in [11]; 9.65 (active) in experiment [13]. The z-score in experiment [14] is 0.503 (inactive); in experiment [15], 0.819 (inactive); in experiment [16] it was 0.351 (inactive); in experiment [17] it was -0.42; in experiment [18] it was 0.892 (inactive); in [19] it was 0.353 (inactive). For the same compound, in experiment [20], the z-score is -0.568.
As for `C=CCNC(=O)[C@@H]1[C@H]2C(=O)O[C@H](c3ccccc3)[C@H](c3ccccc3)N2[C@H](c2ccc(O)cc2)[C@@]12C(=O)N(C(=O)OCCOC)c1ccc(C#CCCO)cc12`, the composite z-score in experiment [1] is 0.905; in [6], 0.945; in experiment [7], 0.198; with Torsin-1A (Homo sapiens) [8], 0.463; in the experiment with Torsin-1A (Homo sapiens) [9], 0.235; in experiment [10] it was 2.07. For the same compound, the composite z-score in experiment [12] was 0.0911. Moreover, the z-score in experiment [2] is -0.2 (inactive); in [3], 0.171 (inactive); in experiment [4], -0.337 (inactive); in [5], 0.243 (inactive); in experiment [11], -0.181 (inactive); in experiment [13], 2.22 (inactive). Also, the z-score is 0.517 (inactive) in experiment [14]; 0.0855 (inactive) in experiment [15]; 0.121 (inactive) in experiment [16]; 0.0918 in [17]; 0.982 (inactive) in [18]; 0.194 (inactive) in [19]. In experiment [20], this compound returned a z-score of 1.06.
For `CCC(CC)C(O)C1C=CC2C(=O)N(c3ccccc3)C(=O)C2N1Nc1ccc([N+](=O)[O-])cc1` (stereo not given), the composite z-score came to 0.205 in experiment [1]; 0.754 in [6]; 0.124 in [7]; 0.273 with Torsin-1A (Homo sapiens) [8]; 0.427 in the experiment with Torsin-1A (Homo sapiens) [9]; 0.179 in experiment [10]. Further, in experiment [12], the composite z-score was found to be 0.342. The z-score in [2] is 0.0373 (inactive); in [3], -0.639 (inactive); in experiment [4], -0.62 (inactive); in [5], -0.68 (inactive); in experiment [11] it was -0.639 (inactive); in [13], 6.6 (inactive). In addition, the z-score in [14] is 0.997 (inactive); in experiment [15], 0.136 (inactive); in experiment [16], 0.507 (inactive); in [17], -0.469; in experiment [18], -0.272 (inactive); in experiment [19] it was -0.44 (inactive). For the same compound, in experiment [20], the z-score was -1.03.
With `O=C(N1CCOCC1)[C@@]1(CCS(=O)(=O)c2ccccc2)N=C(c2ccc(OCCCO)cc2)O[C@H]1c1ccccc1`, the composite z-score in experiment [1] is 0.465; in experiment [6] it was 2.39; in experiment [7], 0.3; with Torsin-1A (Homo sapiens) [8], 0.411; with Torsin-1A (Homo sapiens) [9], 0.767; in experiment [10] it was -0.514. Besides, the composite z-score in [12] amounted to 0.446. Besides, the z-score in [2] is -1.48 (inactive); in [3], 0.201 (inactive); in [4], 0.0127 (inactive); in experiment [5], -0.0526 (inactive); in experiment [11], 0.276 (inactive); in [13] it was 30.2 (active). For the same compound, the z-score in [14] was 27.8 (active); in [15], 0.265 (inactive); in experiment [16], 5.34 (inactive); in experiment [17], -0.679; in experiment [18], 0.386 (inactive); in experiment [19] it was 1.75 (inactive). This compound gave a z-score in [20] of 1.97.
